In PubChem BioAssay (NCATS):
Inconclusive results are not listed. Active and inactive are the calls of the source. Calls come from the whole dose curve; as a rule, active = well fitted cell-killing curve with a large enough effect; inconclusive = small, poorly fitted or top-dose-only effect, or effect the other way; inactive = flat fitted curve, though single readings scatter.

Columns and labels:
Assay in all cases: Primary qHTS to identify gynecologic anti-cancer compounds using libraries of approved drugs and bioactive compounds (AID 1345084); note: nearly all actives have a fitted effect of over 55% in size
C33A = details: Gynecologic cancer cell panel viability, ATPlite luminescence, 48 h; series mostly up to 57.5 µM
Summary of the method: (§1)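 In this quantitative HTS, cell killing is estimated from loss of ATP-dependent luciferase light. Cells see five compound concentrations over a 48 h exposure.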

CAOV3 = details: Gynecologic cancer cell panel viability, ATPlite luminescence, 48 h; series mostly up to 57.5 µM
Summary of the method: as §1

CASKI = details: Gynecologic cancer cell panel viability, ATPlite luminescence, 48 h; series mostly up to 57.5 µM
Summary of the method: as §1

Es-2 = details: Gynecologic cancer cell panel viability, ATPlite luminescence, 48 h; series mostly up to 57.5 µM
Summary of the method: as §1

HeLa = details: Gynecologic cancer cell panel viability, ATPlite luminescence, 48 h; series mostly up to 57.5 µM
Summary of the method: as §1

Hek293T = details: Gynecologic cancer cell panel viability, ATPlite luminescence, 48 h, control line for the selectivity index; series mostly up to 57.5 µM
Summary of the method: as §1

JEG-3 = details: Gynecologic cancer cell panel viability, ATPlite luminescence, 48 h; series mostly up to 57.5 µM
Summary of the method: as §1

OV90 = details: Gynecologic cancer cell panel viability, ATPlite luminescence, 48 h; series mostly up to 57.5 µM
Summary of the method: as §1

PA-1 = details: Gynecologic cancer cell panel viability, ATPlite luminescence, 48 h; series mostly up to 57.5 µM
Summary of the method: as §1

SKOV3 = details: Gynecologic cancer cell panel viability, ATPlite luminescence, 48 h; series mostly up to 57.5 µM
Summary of the method: as §1

Tov-21-G = details: Gynecologic cancer cell panel viability, ATPlite luminescence, 48 h; series mostly up to 57.5 µM
Summary of the method: as §1

Tov112D = details: Gynecologic cancer cell panel viability, ATPlite luminescence, 48 h; series mostly up to 57.5 µM
Summary of the method: as §1
% is set by controls: 0 for no effect and ±100 for the full control effect.

C/C=C/C=C/c1cc2c(C=O)c(O)c(CC=C(C)C)cc2o1
inactive: Potency (C33A) | Potency (CAOV3) | Potency (CASKI) | Potency (Es-2) | Potency (HeLa) | Potency (Hek293T) | Potency (JEG-3) | Potency (OV90) | Potency (PA-1) | Potency (SKOV3) | Potency (Tov-21-G) | Potency (Tov112D)

CNc1cc2[nH]c(=O)n(-c3ccc(NC(=O)NS(=O)(=O)c4ccc(Cl)s4)cc3)c(=O)c2cc1F
inactive: Potency (C33A) | Potency (CAOV3) | Potency (CASKI) | Potency (Es-2) | Potency (HeLa) | Potency (Hek293T) | Potency (JEG-3) | Potency (OV90) | Potency (PA-1) | Potency (SKOV3) | Potency (Tov-21-G) | Potency (Tov112D)

O=C1Nc2ccccc2-c2nc3ccccc3c(=O)n2-c2c(O)cccc21
inactive: Potency (C33A) | Potency (CAOV3) | Potency (CASKI) | Potency (Es-2) | Potency (HeLa) | Potency (Hek293T) | Potency (JEG-3) | Potency (OV90) | Potency (PA-1) | Potency (SKOV3) | Potency (Tov-21-G) | Potency (Tov112D)

COC(=O)/C=C/C=C/C(=O)OC1C=C2COC(=O)C2(O)C2(C)CCCC(C)(C)C12 (stereo unspecified)
inactive: Potency (C33A) | Potency (CAOV3) | Potency (CASKI) | Potency (Es-2) | Potency (HeLa) | Potency (Hek293T) | Potency (JEG-3) | Potency (OV90) | Potency (PA-1) | Potency (SKOV3) | Potency (Tov-21-G) | Potency (Tov112D)

Cc1ccc(F)cc1S(=O)(=O)N[C@@H]1CCN(Cc2ccc(OC(C)C)cc2)C1
inactive: Potency (C33A) | Potency (CAOV3) | Potency (CASKI) | Potency (Es-2) | Potency (HeLa) | Potency (Hek293T) | Potency (JEG-3) | Potency (OV90) | Potency (PA-1) | Potency (SKOV3) | Potency (Tov-21-G) | Potency (Tov112D)

COc1ccc(C#Cc2ccc(C(=O)N3CCC[C@@H](CO)C3)cc2)cc1
inactive: Potency (C33A) | Potency (CAOV3) | Potency (CASKI) | Potency (Es-2) | Potency (HeLa) | Potency (Hek293T) | Potency (JEG-3) | Potency (OV90) | Potency (PA-1) | Potency (SKOV3) | Potency (Tov-21-G) | Potency (Tov112D)

C[C@@H]1CC[C@]2(C(=O)O)CC[C@]3(C)C(=CCC4[C@@]5(C)CC[C@H](O)[C@](C)(C(=O)O)C5CC[C@]43C)C2[C@]1(C)O (stereo partly specified)
inactive: Potency (C33A) | Potency (CAOV3) | Potency (CASKI) | Potency (Es-2) | Potency (HeLa) | Potency (Hek293T) | Potency (JEG-3) | Potency (OV90) | Potency (PA-1) | Potency (SKOV3) | Potency (Tov-21-G) | Potency (Tov112D)

CC(=O)OC[C@]12[C@H](OC(C)=O)C(=O)[C@@H]3[C@@H](O)[C@@]14O[C@@]3(C)COC(=O)c1cccnc1[C@@H](C)[C@H](C)C(=O)O[C@@H]([C@H](O)[C@@H]2OC(C)=O)[C@]4(C)O
inactive: Potency (C33A) | Potency (CAOV3) | Potency (CASKI) | Potency (Es-2) | Potency (HeLa) | Potency (Hek293T) | Potency (JEG-3) | Potency (OV90) | Potency (PA-1) | Potency (SKOV3) | Potency (Tov-21-G) | Potency (Tov112D)

COc1cc2c(cc1O)C1(Cc3ccc4c(c3C1O)OCO4)[N+](C)([O-])CC2 (stereo unspecified)
inactive: Potency (C33A) | Potency (CAOV3) | Potency (CASKI) | Potency (Es-2) | Potency (HeLa) | Potency (Hek293T) | Potency (JEG-3) | Potency (OV90) | Potency (PA-1) | Potency (SKOV3) | Potency (Tov-21-G) | Potency (Tov112D)

C=C(C)C(=O)O[C@H]1[C@H]2C(=C)C(=O)O[C@@H]2/C=C(\CO)CC/C=C(/C=O)[C@@H]1O
inactive: Potency (C33A) | Potency (CAOV3) | Potency (CASKI) | Potency (Es-2) | Potency (HeLa) | Potency (Hek293T) | Potency (JEG-3) | Potency (OV90) | Potency (PA-1) | Potency (SKOV3) | Potency (Tov-21-G) | Potency (Tov112D)

O=C(O)c1cc(N(Cc2ccc(C3CCCCC3)cc2)C(=O)c2ccc(Oc3ccccc3)cc2)ccc1O
inactive: Potency (C33A) | Potency (CAOV3) | Potency (CASKI) | Potency (Es-2) | Potency (HeLa) | Potency (Hek293T) | Potency (JEG-3) | Potency (OV90) | Potency (PA-1) | Potency (SKOV3) | Potency (Tov-21-G) | Potency (Tov112D)

CCN(c1cc(-c2ccc(CN3CCOCC3)cc2)cc(C(=O)NCc2c(C)cc(C)[nH]c2=O)c1C)C1CCOCC1
inactive: Potency (C33A) | Potency (CAOV3) | Potency (CASKI) | Potency (Es-2) | Potency (HeLa) | Potency (Hek293T) | Potency (JEG-3) | Potency (OV90) | Potency (PA-1) | Potency (SKOV3) | Potency (Tov-21-G) | Potency (Tov112D)

O=C1COc2nccc(-c3ccccc3F)c2CN1Cc1cc(C(F)(F)F)cc(C(F)(F)F)c1
inactive: Potency (C33A) | Potency (CAOV3) | Potency (CASKI) | Potency (Es-2) | Potency (HeLa) | Potency (Hek293T) | Potency (JEG-3) | Potency (OV90) | Potency (PA-1) | Potency (SKOV3) | Potency (Tov-21-G) | Potency (Tov112D)

CC1(CO)CC2C(O)C3=C(CC(C)(O)C2C1)C(=O)OC3 (stereo unspecified)
inactive: Potency (C33A) | Potency (CAOV3) | Potency (CASKI) | Potency (Es-2) | Potency (HeLa) | Potency (Hek293T) | Potency (JEG-3) | Potency (OV90) | Potency (PA-1) | Potency (SKOV3) | Potency (Tov-21-G) | Potency (Tov112D)

CC1(NC(=O)c2ccc(C#Cc3cccc(F)c3)cn2)COC1
inactive: Potency (C33A) | Potency (CAOV3) | Potency (CASKI) | Potency (Es-2) | Potency (HeLa) | Potency (Hek293T) | Potency (JEG-3) | Potency (OV90) | Potency (PA-1) | Potency (SKOV3) | Potency (Tov-21-G) | Potency (Tov112D)

CC1(C)CCC2(C(=O)OC3OC(COC4OC(CO)C(O)C(O)C4O)C(O)C(O)C3O)CCC3(C)C(=CCC4C5(C)CCC(OC6OCC(O)C(O)C6O)C(C)(C)C5CCC43C)C2C1O (stereo unspecified)
inactive: activity change, negative = cytotoxicity (C33A) -1.3% [at 11.6 µM] | activity change, negative = cytotoxicity (CAOV3) 1.87% [at 11.6 µM] | activity change, negative = cytotoxicity (CASKI) -6.34% [at 11.6 µM] | activity change, negative = cytotoxicity (Es-2) 5.34% [at 11.6 µM] | activity change, negative = cytotoxicity (HeLa) 20.6% [at 11.6 µM] | activity change, negative = cytotoxicity (Hek293T) -15.1% [at 11.6 µM] | activity change, negative = cytotoxicity (JEG-3) -7.3% [at 11.6 µM] | activity change, negative = cytotoxicity (OV90) -2.98% [at 11.6 µM] | activity change, negative = cytotoxicity (PA-1) -14.1% [at 11.6 µM] | activity change, negative = cytotoxicity (SKOV3) -2.57% [at 11.6 µM] | activity change, negative = cytotoxicity (Tov-21-G) 0.233% [at 11.6 µM] | activity change, negative = cytotoxicity (Tov112D) -9.09% [at 11.6 µM]

CC1(C=O)CCCC2(C)C1CCC13CC(CO)C(CCC12)C3 (stereo unspecified)
inactive: Potency (C33A) | Potency (CAOV3) | Potency (CASKI) | Potency (Es-2) | Potency (HeLa) | Potency (Hek293T) | Potency (JEG-3) | Potency (OV90) | Potency (PA-1) | Potency (SKOV3) | Potency (Tov-21-G) | Potency (Tov112D)

CC(C)c1ccc(NC(=O)Cn2cnc3c2c(=O)n(C)c(=O)n3C)cc1
inactive: Potency (C33A) | Potency (CAOV3) | Potency (CASKI) | Potency (Es-2) | Potency (HeLa) | Potency (Hek293T) | Potency (JEG-3) | Potency (OV90) | Potency (PA-1) | Potency (SKOV3) | Potency (Tov-21-G) | Potency (Tov112D)
